# Screening results (PubChem BioAssay)
# rCAG RNA binder = binds r(CAG) RNA repeats | r(CAG) RNA repeat, TO-PRO-1 dye displacement fluorescence | inhibition, % at 3 µM | 1.3% of 370,000 active | AID 651821;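 active = inhibition above the plate cutoff, the mean of all test compounds on that plate plus 3 SD, cut at about 35% in these data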;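 also: 0% = DMSO alone and 100% = 100 µM mitoxantrone as full dye displacement; higher means more dye released from RNA so lower well fluorescence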
# MsrA act = bovine methionine sulfoxide reductase A activation | AID 602163 | 0.3% of 360,000 active | activation, % at 10.6 µM | purified bovine MsrA, absorbance read-out; in the data active = activation above about 7.5%;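 also: 0% = vehicle and 100% = reference activator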
# HGIII-sPLA2 inh = Blocks human group III sPLA2 activity. Q9NZ20. QFRET BODIPY PC-A2 liposome hydrolysis, fluorescence. inhibition, % at 12.2 µM. 0.56% of 370,000 active. AID 743126;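 active = inhibition above mean plus 3 SD of compounds lying within the high and low control bounds, cut at about 19% in these data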;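 also: 0% = median of test compound wells and 100% = no enzyme DMSO wells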
# Target sequence (Q9NZ20 whole entry, looked up): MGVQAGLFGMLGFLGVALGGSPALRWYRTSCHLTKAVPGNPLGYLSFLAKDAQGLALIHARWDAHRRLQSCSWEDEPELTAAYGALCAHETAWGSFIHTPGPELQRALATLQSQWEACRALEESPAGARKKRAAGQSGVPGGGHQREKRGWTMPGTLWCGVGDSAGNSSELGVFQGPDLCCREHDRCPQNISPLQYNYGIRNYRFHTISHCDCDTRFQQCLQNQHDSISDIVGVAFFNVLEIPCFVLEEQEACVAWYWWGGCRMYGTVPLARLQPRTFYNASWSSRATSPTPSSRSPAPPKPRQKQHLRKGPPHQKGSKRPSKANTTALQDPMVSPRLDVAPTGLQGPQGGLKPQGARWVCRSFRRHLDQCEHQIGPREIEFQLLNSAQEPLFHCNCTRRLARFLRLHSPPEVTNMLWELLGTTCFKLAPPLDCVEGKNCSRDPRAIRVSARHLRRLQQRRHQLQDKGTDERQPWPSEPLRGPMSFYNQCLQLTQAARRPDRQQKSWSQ
# MsrA inhibitor = inhibits bovine methionine sulfoxide reductase A; AID 651718; purified bovine MsrA, absorbance read-out; inhibition, % at 15.5 µM; 0.75% of 360,000 active; in the data active = inhibition above about 4.5%;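 also: 0% = vehicle wells with enzyme and 100% = reference inhibitor wells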
# rCAG binder conf = r(CAG) RNA repeat binding, confirmation | shares compounds with rCAG RNA binder | TO-PRO-1 dye displacement fluorescence | inhibition, % at 3 µM | 70% of 4,300 active | AID 652065;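 active = inhibition above a per-plate cutoff, the mean inhibition of sample wells plus 3 SD, cut at about 35% in these data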;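 also: loss of TO-PRO-1 fluorescence as compound displaces dye from 1x1 AA loop RNA; 0% = DMSO only wells and 100% = 100 µM mitoxantrone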
# DNA CAG counter = counter-screen for rCAG RNA binders: DNA CAG dye complex inhibitors | shares compounds with rCAG RNA binder | d(CAG) DNA oligo TO-PRO-1 dye displacement, fluorescence | inhibition, % at 3 µM | 94% of 4,300 active;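 active = inhibition above its plate's cutoff, the mean test-well inhibition plus 3 SD, cut at about 4.8% in these data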;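 also: 0% = DNA dye mix with DMSO and 100% = 100 µM mitoxantrone; hits displace the dye from DNA and so lower well fluorescence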
# An asterisk follows results filed as active; x = not tested or not shown. Most compounds without a hit are left out; they make up all but 2.8% or so of the library.
SMILES,rCAG RNA binder,MsrA act,HGIII-sPLA2 inh,MsrA inhibitor,rCAG binder conf,DNA CAG counter
CC(Oc1ccc2c(c1)oc(=O)c1ccccc12)C(=O)NC(Cc1c[nH]c2ccc(O)cc12)C(=O)O (configuration not stated),43*,-8,-22,1,27,6.1*
COCCNC(=S)N/N=C(\C)c1ccccc1OC,-2,-3,11,0,x,x
Cc1cccc(NC(=O)C(=O)NNC(=O)c2ccc(C(C)(C)C)cc2)c1,5,0,-5,0,x,x
COc1cc2c(cc1C=O)OC(C)C2 (configuration not stated),-2,-4,3,1,x,x
O=c1[nH]cn[nH]1,-1,-1,0,-1,x,x
CC(C)C(=O)NC(=S)Nc1ccc(S(=O)(=O)Nc2nccs2)cc1,10,1,6,-1,x,x
Cc1csc(NC(=O)c2cc(-c3ccco3)nc3ccccc23)n1,44*,-5,4,0,46*,20*
Cc1cc(NS(=O)(=O)c2ccc(NC(=O)/C=C/c3c(F)cccc3Cl)cc2)no1,63*,-2,-55,2,51*,19*
S=C(Nc1ccccc1)Nc1nc2ccccc2n1CCOc1ccc(Br)cc1,5,-3,7,0,x,x
O=C(CCCN1C(=O)/C(=C\c2cccs2)SC1=S)Nc1cc([N+](=O)[O-])ccc1O,5,-6,7,0,x,x
O=C(c1ccc2nc(-c3ccco3)c(-c3ccco3)nc2c1)N1CCN(c2ncccn2)CC1,35*,-4,-4,1,49*,22*
COc1cc(/C=N/Nc2ccccc2)ccc1OC(=O)c1cccs1,8,x,3,0,x,x
COc1cccc(CN2CCN(CCCc3ccccc3)C(CCO)C2)c1O (configuration not stated),-9,-2,-9,1,x,x
O=C(CN1C(=O)N/C(=C\c2ccccc2OCc2ccc(C(=O)O)cc2)C1=O)Nc1ccc(F)cc1,59*,-8,-44,4.7*,43*,13*
COC(=O)c1ccc(COc2ccccc2/C=C/C(=O)c2ccc(OCC(=O)O)cc2)cc1,56*,-2,-18,3,64*,24*
COc1ccc(OC)c(C2C(C#N)=C(N)Oc3c2c(C)nn3-c2ccc(C)cc2)c1 (configuration not stated),8,-8,-3,-1,x,x
O=C(O)CSCC(=O)N(Cc1ccccc1)c1nc(-c2ccccc2)c(-c2ccccc2)s1,68*,-4,-31,0,86*,54*
Cc1cccc(C(=O)NC(C(=O)Nc2ccc(S(=O)(=O)Nc3nccs3)cc2)C(C)C)c1 (configuration not stated),42*,-2,-37,-1,35*,13*
COCCNC(=O)/C(C#N)=C\c1ccc(CNS(=O)(=O)c2ccc(C)cc2)o1,-1,-3,1,4,x,x
O=C(CCNC(=O)c1ccc(Br)cc1)NCc1ccccc1F,-5,-3,2,0,x,x
COC(=O)c1sc(N/N=C/c2ccc(C(C)C)cc2)nc1C,2,-3,5,0,x,x
Cc1cc(NC(=O)C2CC=CCC2C(=O)O)ccc1NC(=O)c1ccccc1 (configuration not stated),0,-4,6,2,x,x
COCCNC(=O)C(c1ccc(C)cc1)N(C(=O)CCC(=O)Nc1ccccn1)c1ccc(C)cc1 (configuration not stated),-2,-9,-3,-1,x,x
CC(C)C[C@@H](C(=O)N[C@@H](C(=O)O)c1ccccc1)N1C(=O)N2CCc3c([nH]c4ccccc34)[C@@]2(C)C1=O,43*,-3,-41,0,43*,12*
CNC(=S)NNC(=O)c1cccn(Cc2ccc(Cl)c(Cl)c2)c1=O,1,-4,14,2,x,x
SMILES,rCAG RNA binder,MsrA act,HGIII-sPLA2 inh,MsrA inhibitor,rCAG binder conf,DNA CAG counter
CC(NC(=O)c1ccc(OC2CCN(C(=O)c3cccnc3)CC2)cc1)C1CC1 (configuration not stated),-7,-4,1,-1,x,x
CCOC(=O)c1c(NC(=O)Nc2cccc(Cl)c2)sc(C)c1C,2,-2,2,0,x,x
CC1(c2ccccc2)NC(=O)N(CC(=O)Nc2ccc(N3CCOCC3)cc2N2CCOCC2)C1=O (configuration not stated),-2,-2,15,1,x,x
COc1ccccc1NC(=O)Cn1c(C)cc(=O)c2cccc(OC)c21,-2,-3,-2,0,x,x
Cc1ccc(C(=O)O)cc1-c1ccc(/C=C2\SC(=O)N(CC(=O)Nc3ccccc3)C2=O)o1,42*,-3,-11,-1,89*,66*
O=C(O)COc1ccccc1/C=C1\C(=O)Nc2ccc(Br)cc21,43*,-1,-38,1,26,5.7*
O=C(Nc1ccc(NC(=O)N2CCN(c3ccccc3O)CC2)cc1)N1CCN(c2ccccc2O)CC1,3,-11,-17,1,x,x
O=C(O)c1ccc(Cl)cc1NC(=O)C1CCN(S(=O)(=O)c2cccs2)CC1,39*,-3,-11,-1,41*,10*
CCOC(=O)N(Cc1ccccc1)C(C(=O)O)C(C(=O)O)N(Cc1ccccc1)C(=O)OCC (configuration not stated),3,-2,0,-2,x,x
COc1cc(C=NNc2ccc(S(=O)(=O)Nc3ccccc3C(=O)O)cc2[N+](=O)[O-])ccc1O,90*,-7,-20,4,91*,69*
COC(=O)c1cc(C)sc1NC(=O)C1CC=CCC1C(=O)O (configuration not stated),4,-2,2,0,x,x
Cc1ccccc1C(=O)Nc1cccc(C(=O)N/N=C/c2cc(Cl)cc([N+](=O)[O-])c2O)c1,87*,-2,12,1,73*,36*
COC(=O)C[C@H]1c2cc(C(F)(F)F)ccc2S(=O)(=O)N1C(C)(C)C,-4,-6,-2,0,x,x
Cc1ccc(Cn2nnc3c(=O)[nH]c(C4CCN(C(=O)c5cccs5)CC4)nc32)cc1,0,0,-24,1,x,x
COC(=O)c1sc(-c2ccc(C(C)(C)C)cc2)cc1NC(=O)c1ccccc1C(=O)O,70*,-2,-15,-1,83*,46*
O=C1S/C(=C\c2ccc(O)c([N+](=O)[O-])c2)C(=O)N1c1ccccc1Cl,48*,4,-45,2,44*,11*
COc1ccc(N2CCN(C(=S)Nc3ccc(OC)cc3OC)CC2)cc1,2,-1,16,0,x,x
COC(=O)CC1=NN(c2ccc(OC)cc2)C(=O)C1,43*,-4,-4,0,2,0
O=c1[nH][nH]c2cc(=O)n(-c3cccc(C(F)(F)F)c3)nc12,59*,-5,0,-1,48*,17*
O=C(c1ccc2c(c1)OCO2)N1CCN=C1SCc1ccccc1,0,0,0,-1,x,x
O=C(CCCN1C(=O)/C(=C/c2cccs2)SC1=S)Nc1ccc(C(=O)O)cc1,42*,-11,4,1,39*,7.8*
NC1=NC(=O)/C(=C/c2ccccc2OCC(=O)Nc2ccc(F)cc2)S1,1,-1,-4,0,x,x
Cc1ccc2c(C(=O)CCl)c(C)[nH]c2c1,2,1,-3,0,x,x
O=C(Nc1ccc(S(=O)(=O)Nc2cnc3ccccc3n2)cc1)c1cc(F)c(F)cc1Cl,40*,-11,-31,3,28,4
COc1cc(C=Nn2c(-c3ccc(F)cc3)n[nH]c2=S)ccc1OCc1ccccc1,50*,x,4,x,53*,17*
